Compounds without any hit were thinned out: in the full panel of roughly 79,000, 15% have a hit. The source made the active and inactive calls. Rule as the data show it: active = growth inhibition above about 70%; inactive = the rest.
How the values were obtained:
[1] = NCI Yeast Anticancer Drug Screen. Data for the rad52 strain (AID 147);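 also: 0% = growth of vehicle-treated control cultures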; details: S. cerevisiae rad52 mutant growth inhibition, active compounds read high
How it was run: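 Inhibition of yeast growth, referenced to vehicle controls, was the measured output for a strain with defective DNA damage repair.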

[2] = NCI Yeast Anticancer Drug Screen. Data for the wt1 strain (AID 149);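 also: 0% = growth of vehicle-treated wt1 cultures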; details: S. cerevisiae wt1 strain (SPY 50644) growth inhibition, active compounds read high
How it was run: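 wt1 yeast, compound-treated; % growth inhibition vs vehicle control.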

[3] = NCI Yeast Anticancer Drug Screen. Data for the rad50EPP+ strain (AID 151);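 also: 0% = growth of vehicle-treated control cultures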; details: S. cerevisiae rad50 mutant strain, active compounds read high
How it was run: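 Genetically defined yeast (rad50EPP+, DNA damage repair alteration) is grown with compound, and inhibition of growth is expressed relative to vehicle-treated controls.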

[4] = NCI Yeast Anticancer Drug Screen. Data for the rad50 strain (AID 155);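 also: 0% = growth of vehicle-only cultures of the same strain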; details: S. cerevisiae rad50 strain growth inhibition, active compounds read high
How it was run: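 Genetically altered yeast (DNA repair pathway); compound treatment; growth inhibition vs vehicle ctrl.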

[5] = NCI Yeast Anticancer Drug Screen. Data for the mec2-1 strain (AID 157); details: S. cerevisiae mec2-1 strain, active compounds read high
How it was run: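 Each compound was tested on mec2-1 yeast, a strain altered in DNA damage repair or cell cycle control. Growth inhibition is reported relative to vehicle.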

[6] = NCI Yeast Anticancer Drug Screen. Data for the rad14 strain (AID 159);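 also: 0% = growth of vehicle-treated control cultures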; details: S. cerevisiae rad14 strain growth inhibition, active compounds read high
How it was run: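 Test compounds were applied to a repair-deficient yeast strain. Its growth was then compared with that of cultures given vehicle alone, and inhibition was expressed relative to those controls.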

[7] = NCI Yeast Anticancer Drug Screen. Data for the sgs1 mgt1 strain (AID 161);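 also: 0% = growth of cultures given vehicle only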; details: S. cerevisiae sgs1 mgt1 strain, active compounds read high
How it was run: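 Mutant yeast exposed to compound; growth scored against vehicle-only wells.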

[8] = NCI Yeast Anticancer Drug Screen. Data for the CLN2oe strain (AID 163);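 also: 0% = growth of vehicle-only control cultures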; details: S. cerevisiae CLN2oe strain, active compounds read high
How it was run: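 First, the altered yeast strain was treated with each compound; second, its growth was measured; finally, inhibition was derived by comparison with vehicle controls.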

[9] = NCI Yeast Anticancer Drug Screen. Data for the cln2 rad14 strain (AID 165);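 also: 0% = growth equal to vehicle treated cultures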; details: S. cerevisiae cln2 rad14 strain, active compounds read high
How it was run: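 Test compounds were added to cln2 rad14 yeast cultures; inhibition of growth was then determined by comparison with vehicle treatment.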

[10] = NCI Yeast Anticancer Drug Screen. Data for the bub3 strain (AID 167); details: S. cerevisiae bub3 mutant strain, active compounds read high
How it was run: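 Yeast carrying a defined mutation is treated with each compound, and growth is compared with that of vehicle-exposed cells to give inhibition.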

[11] = NCI Yeast Anticancer Drug Screen. Data for the wt2 strain (AID 169);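 also: 0% = growth of vehicle-treated yeast cultures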; details: S. cerevisiae wt2 strain growth inhibition, active compounds read high
How it was run: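 The panel's yeast strains carry defined changes in DNA repair or cell cycle genes. Each strain is grown with compound, and growth loss is scored relative to vehicle.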

[12] = NCI Yeast Anticancer Drug Screen. Data for the mlh1 strain (AID 171);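 also: 0% = growth of vehicle-treated control cultures of the same strain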; details: S. cerevisiae mlh1 strain growth inhibition, active compounds read high
How it was run: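 Inhibition values reflect reduced yeast growth in the presence of compound, referenced to vehicle controls, using a strain chosen for its alteration in DNA repair or cell cycle control.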

[13] = NCI Yeast Anticancer Drug Screen. Data for the sgs1 strain (AID 173);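 also: 0% = growth of vehicle-only control cultures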; details: S. cerevisiae sgs1 mutant, active compounds read high
How it was run: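 Vehicle-treated cultures served as reference for growth inhibition of a yeast strain altered in DNA damage repair or cell cycle control after compound exposure.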

[14] = NCI Yeast Anticancer Drug Screen. Data for the mlh1 rad18 strain (AID 175); details: S. cerevisiae mlh1 rad18 strain growth inhibition, active compounds read high
How it was run: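 Inhibition values reflect reduced growth of mutant yeast versus vehicle-treated controls following compound exposure; the mutations affect DNA damage repair.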

[15] = NCI Yeast Anticancer Drug Screen. Data for the rad18 strain (AID 177); details: S. cerevisiae rad18 mutant growth inhibition, active compounds read high
How it was run: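 Steps: expose repair-mutant yeast to compound; measure growth; express as inhibition relative to vehicle control.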

[16] = NCI Yeast Anticancer Drug Screen. Data for the mgt1 strain (AID 153); details: S. cerevisiae mgt1 mutant growth inhibition, active compounds read high
How it was run: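 In the mgt1 strain, test compounds were added and growth inhibition was determined relative to vehicle-treated controls.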

[17] = at 5.0 µM (retest, dose inferred, filed as 0.5)
[18] = at 50.0 µM (retest, dose inferred, filed as 5.0)

Measured: growth inhibition

CC(=O)OC1CCC2(C)C(=CCC3C4CCC5(OC6CC(C)CN(C(C)=O)C6C5C)C(C)=C4C(=O)C32)C1 (stereo not drawn)
inactive: [1]; at 1.2 µM 18% | [1]; at 3.7 µM 12% | [1]; at 11.0 µM 57% | [2]; at 1.2 µM 2% | [2]; at 3.7 µM 2% | [2]; at 11.0 µM 28% | [3]; at 1.2 µM -39% | [3]; at 3.7 µM -28% | [3]; at 11.0 µM -7% | [3]; at 33.0 µM 6% | [3]; at 100.0 µM -1% | [4]; at 1.2 µM -49% | [4]; at 3.7 µM -31% | [4]; [17] 0% | [4]; at 11.0 µM 61% | [5]; at 1.2 µM -32% | [5]; at 3.7 µM -32% | [5]; [17] -9% | [5]; at 11.0 µM 3% | [5]; at 50.0 µM 68.4% | [6]; at 1.2 µM -30% | [6]; at 3.7 µM -17% | [6]; at 11.0 µM 50% | [7]; [17] 7% | [7]; at 50.0 µM 69.4% | [8]; at 1.2 µM 1% | [8]; at 3.7 µM -12% | [8]; at 11.0 µM 41% | [9]; [17] 17% | [10]; at 1.2 µM -2% | [10]; at 3.7 µM -23% | [10]; [17] 32% | [10]; at 11.0 µM 24% | [11]; at 1.2 µM -9% | [11]; at 3.7 µM -4% | [11]; at 11.0 µM 53% | [11]; at 100.0 µM 59% | [12]; at 1.2 µM -17% | [12]; at 3.7 µM -21% | [12]; at 11.0 µM 51% | [13]; at 1.2 µM -10% | [13]; at 3.7 µM -9% | [13]; at 11.0 µM 54% | [14]; [17] -10% | [15]; at 1.2 µM -1% | [15]; at 3.7 µM 15%
active: [1]; at 33.0 µM 97% | [1]; at 100.0 µM 96% | [2]; at 33.0 µM 97% | [2]; at 100.0 µM 94% | [4]; at 33.0 µM 94% | [4]; [18] 96% | [4]; at 50.0 µM 83.2% | [4]; at 100.0 µM 95% | [5]; at 33.0 µM 96% | [5]; [18] 98% | [5]; at 100.0 µM 89% | [6]; at 33.0 µM 96% | [6]; at 100.0 µM 89% | [7]; [18] 96% | [8]; at 33.0 µM 98% | [8]; at 100.0 µM 92% | [9]; [18] 98% | [9]; at 50.0 µM 84.2% | [10]; at 33.0 µM 96% | [10]; [18] 98% | [10]; at 50.0 µM 81.2% | [10]; at 100.0 µM 95% | [11]; at 33.0 µM 97% | [12]; at 33.0 µM 96% | [12]; at 100.0 µM 90% | [13]; at 33.0 µM 96% | [13]; at 100.0 µM 93% | [14]; [18] 98% | [14]; at 50.0 µM 76.8% | [15]; at 11.0 µM 75% | [15]; at 33.0 µM 96% | [15]; at 100.0 µM 95%

O=c1c2ccccc2ncn1COCc1ccccc1
active: [9]; [18] 75% | [10]; [18] 88% | [10]; at 50.0 µM 74.3%
inactive: [1]; at 1.2 µM -4% | [1]; at 3.7 µM 3% | [1]; at 11.0 µM -22% | [1]; at 33.0 µM -16% | [1]; at 100.0 µM 2% | [2]; at 1.2 µM -2% | [2]; at 3.7 µM -19% | [2]; at 11.0 µM -11% | [2]; at 33.0 µM -13% | [2]; at 100.0 µM 8% | [3]; at 1.2 µM -31% | [3]; at 3.7 µM -30% | [3]; at 11.0 µM -28% | [3]; at 33.0 µM -21% | [3]; at 100.0 µM 8% | [16]; at 1.2 µM -17% | [16]; at 3.7 µM -14% | [16]; at 11.0 µM -11% | [16]; at 33.0 µM 1% | [16]; at 100.0 µM 21% | [4]; at 1.2 µM -10% | [4]; at 3.7 µM 2% | [4]; [17] 14% | [4]; at 11.0 µM 3% | [4]; at 33.0 µM 9% | [4]; [18] 19% | [4]; at 50.0 µM 1.9% | [4]; at 100.0 µM 23% | [5]; at 1.2 µM -12% | [5]; at 3.7 µM -15% | [5]; [17] 14% | [5]; at 11.0 µM -11% | [5]; at 33.0 µM 2% | [5]; [18] 15% | [5]; at 50.0 µM -6.6% | [5]; at 100.0 µM 26% | [6]; at 1.2 µM -13% | [6]; at 3.7 µM 0% | [6]; at 11.0 µM -15% | [6]; at 33.0 µM -6% | [6]; at 100.0 µM 5% | [8]; at 1.2 µM -26% | [8]; at 3.7 µM -15% | [8]; at 11.0 µM -12% | [8]; at 33.0 µM -20% | [8]; at 100.0 µM -9% | [9]; [17] 12% | [9]; at 50.0 µM 52.4% | [10]; at 1.2 µM -20% | [10]; at 3.7 µM -18% | [10]; [17] 7% | [10]; at 11.0 µM -7% | [10]; at 33.0 µM 29% | [10]; at 100.0 µM 58% | [11]; at 1.2 µM -16% | [11]; at 3.7 µM -3% | [11]; at 11.0 µM -7% | [11]; at 33.0 µM -3% | [11]; at 100.0 µM 15% | [12]; at 1.2 µM 0% | [12]; at 3.7 µM 12% | [12]; at 11.0 µM -4% | [12]; at 33.0 µM 6% | [12]; at 100.0 µM 27% | [13]; at 1.2 µM -49% | [13]; at 3.7 µM -34% | [13]; at 11.0 µM -37% | [13]; at 33.0 µM -21% | [13]; at 100.0 µM -7% | [14]; [17] 18% | [14]; [18] 30% | [14]; at 50.0 µM -22.1% | [15]; at 1.2 µM -3% | [15]; at 3.7 µM -5% | [15]; at 11.0 µM 3% | [15]; at 33.0 µM 9% | [15]; at 100.0 µM 26%

— PubChem BioAssay (NCI)
